An excerpt weighted towards active compounds, which were near 6.9% of everything screened.
KB-3-1 cytotox: KB-3-1 parental cell cytotoxicity | 400,000 compounds, 1.4% hits | Potency, µM (series often up to 46.1 µM), most hits filed as cytotoxic | KB-3-1 viability, CellTiter-Glo ATP luminescence, 72 h; note: nearly all actives have a fitted effect of over 60% in size
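Luminescent ATP read-out (CellTiter-Glo) measures survival of drug-naive KB-3-1 cells after 72 h compound exposure at 37 °C. Titration series was screened from lowest to highest concentration, with DMSO vehicle plates as background controls.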
MCF10A rereplic: DNA re-replication induction in MCF 10a cells; MCF 10A DNA re-replication, Hoechst nuclear intensity, 48 h; Potency, µM (series often up to 46.1 µM), hits mostly activators; 350,000 compounds, 2.9% hits; AID 624296; note: nearly all actives have a fitted effect of over 50% in size
S-ASM inh: blocks human secretory acid sphingomyelinase; P17405; placental ASM, HMU-PC fluorogenic substrate, 60 min; Potency, µM (top dose mostly 57.5 µM), most hits filed as inhibitors; 340,000 compounds, 0.006% hits; AID 504937
Target sequence (P17405 47-631 limits assumed): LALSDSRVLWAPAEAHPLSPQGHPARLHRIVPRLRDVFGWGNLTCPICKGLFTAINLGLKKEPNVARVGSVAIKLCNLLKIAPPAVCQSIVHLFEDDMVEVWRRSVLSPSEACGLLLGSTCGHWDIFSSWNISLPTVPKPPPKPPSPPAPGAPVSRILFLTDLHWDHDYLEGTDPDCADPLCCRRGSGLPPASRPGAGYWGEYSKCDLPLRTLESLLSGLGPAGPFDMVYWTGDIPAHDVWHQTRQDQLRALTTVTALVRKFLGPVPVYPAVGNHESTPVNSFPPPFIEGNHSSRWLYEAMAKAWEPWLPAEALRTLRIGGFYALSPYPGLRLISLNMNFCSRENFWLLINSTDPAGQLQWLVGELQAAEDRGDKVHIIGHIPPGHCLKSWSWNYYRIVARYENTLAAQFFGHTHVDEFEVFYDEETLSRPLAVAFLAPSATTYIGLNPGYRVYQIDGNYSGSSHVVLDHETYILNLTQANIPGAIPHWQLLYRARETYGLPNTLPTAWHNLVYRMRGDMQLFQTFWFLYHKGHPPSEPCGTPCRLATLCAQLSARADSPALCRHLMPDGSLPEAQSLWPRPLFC
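HMU-PC0 cleavage (9 uM final) by human placental ASM, 60 min at 37 °C following 10 min compound exposure at RT; stopped at pH 10, fluorescence Ex 386/Em 447 nm.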
KB-V1 MDR tox: kills drug-selected multidrug resistant KB-V1 cells | KB-V1 MDR cells viability, CellTiter-Glo, 72 h | Potency, µM (highest dose often 46.1 µM), most hits filed as cytotoxic | AID 1347076 | 400,000 compounds, 3.4% hits; note: nearly all actives have a fitted effect of over 60% in size
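qHTS viability screen in drug-selected KB-V1 MDR cells: 72 h compound treatment at 37 degrees C, ATP luminescence end point.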
Giardia kill: Giardia lamblia killing | 340,000 compounds, 0.15% hits | activity change, % at 7.66 µM, hits read low | AID 540267 | Giardia lamblia trophozoite viability; in the data active = activity change below about -80%; inconclusive = between about -30% and that limit;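 note: parasites exposed to compound for two days anaerobically before the ATP read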
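Trophozoite viability was measured as ATP-dependent luminescence, read 15-30 min after reagent addition. Before that, parasites at 100 cells/well were exposed to compounds for 48 h, anaerobically, at 37 deg C.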
SW480 rereplic: inducers of DNA re-replication in SW480 colon cancer cells; 340,000 compounds, 1.8% hits; SW480 DNA re-replication, Hoechst DNA content imaging, 48 h; Potency, µM (highest dose often 46.1 µM), usual class: activators; note: nearly all actives have a fitted effect of over 55% in size
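Compounds, transferred as 23 nL by pin tool, were incubated with cells for 48 hr; DNA content per nucleus was then quantified by Hoechst staining and fluorescence plate imaging.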
Hits are given with their value; i = inactive; ? = inconclusive; nt = no result shown; [ ] = dose if it differs, or a comment. Unless noted, calls come from the whole dose curve; as a rule, active = well fitted curve in the direction sought with a large enough effect; inconclusive = small, poorly fitted or top-dose-only effect, or another doubt; inactive = no such curve, though single readings can be large; an effect the other way counts as inactive or inconclusive.

SMILES	KB-3-1 cytotox	MCF10A rereplic	S-ASM inh	KB-V1 MDR tox	Giardia kill	SW480 rereplic
N#Cc1ccc(S(=O)(=O)N2CCN(c3nc(-c4cccs4)nc4ccccc34)CC2)cc1	?	nt	nt	i	i	nt
CCOC(=O)CN1C(=O)C(O)(CC(=O)c2cc(OC)ccc2OC)c2ccccc21 (centres undefined)	i	nt	nt	i	nt	nt
COc1ccc(CCNCC(O)COc2cccc(Br)c2)cc1 (centres undefined)	i	?	i	i	i	?
CC1(C)C(=O)Nc2ccccc2N1C(=O)Cn1ncc(Cl)c(Cl)c1=O	?	?	i	i	i	9.2µM
COc1ccc(N2CCN(CCCn3c(=S)[nH]c4ncccc4c3=O)CC2)cc1	6.5µM	i	i	i	i	i
CCCCCOC(=O)c1[nH]c2c(c1C)C(=O)CC(c1ccco1)C2 (centres undefined)	?	?	i	0.0082µM	i	0.116µM
COc1ccc(OC)c(CN2CCC(Cc3ccccc3)CC2)c1	i	i	i	i	i	i
Cc1ccc(S(=O)(=O)N(C)c2ccc3c(c2)C(=O)c2ccccc2-3)cc1	?	nt	nt	21µM	nt	nt
COC(=O)CC1Oc2ccc(F)cc2-n2cc(-c3ccc(C)cc3)nc21 (centres undefined)	i	nt	nt	i	nt	nt
COc1ccc(C(=O)NCCn2cc(SCC(=O)Nc3ccc4c(c3)OCCO4)c3ccccc32)cc1OC	i	nt	nt	?	nt	nt
Cc1ccccc1-n1nnnc1SCC(N)=O	i	i	i	i	i	i
Cc1c(Cl)cccc1NC(=O)CSc1nccn1C	i	i	i	i	i	i
CC(C)(C)C1=C(C#N)C(c2cccnc2)C(C#N)=C(N)O1 (centres undefined)	i	i	i	i	i	i
COc1cccc(NC(=O)C(Sc2nnc3ccccn23)c2ccccc2)c1 (centres undefined)	i	?	nt	21µM	i	i
O=C(Nc1ccc(F)c(F)c1)c1cnc(-c2ccccc2)nc1-c1ccccc1	i	13µM	i	i	i	i
COc1ccc(-n2nc3ccc(N)cc3n2)cc1	i	nt	nt	i	nt	nt
CC1=Nc2ccccc2N=C(NC(=O)CSc2nnnn2-c2ccccc2)C1c1ccccc1 (centres undefined)	i	i	i	13µM	i	i
COc1ccc(OC)c(-n2nnnc2SCC(=O)NCCc2ccccc2)c1	i	5.8µM	i	?	i	7.31µM
CCN(CC)S(=O)(=O)c1cc(C(=O)Nc2cc(C)on2)ccc1Cl	i	i	i	i	i	i
COC(=O)/C(=C/c1cn(C(C)=O)c2ccccc12)[N+](=O)[O-]	i	i	i	i	i	i
O=C(Nc1ccc(Cc2ccncc2)cc1)c1cccc([N+](=O)[O-])c1	i	i	i	?	i	i
COc1ccc(-c2ccc(C(c3c(C)[nH][nH]c3=O)c3c(C)[nH][nH]c3=O)o2)c([N+](=O)[O-])c1	?	20.6µM	i	?	?	?
Cc1[nH]n(-c2ccccc2)c(=O)c1/C=N/NC(=O)COc1ccccc1[N+](=O)[O-]	?	?	i	?	i	13µM
Nc1c(N(CCC2=CCCCC2)C(=O)COc2ccc(F)cc2Cl)c(=O)[nH]c(=O)n1Cc1ccccc1	8.2µM	12µM	i	?	i	i
Cc1onc(-c2c(F)cccc2Cl)c1C(=O)OCC(=O)c1c(N)n(C)c(=O)n(C)c1=O	i	i	i	i	i	i[1.84 µM]
SMILES	KB-3-1 cytotox	MCF10A rereplic	S-ASM inh	KB-V1 MDR tox	Giardia kill	SW480 rereplic
CCN(C(=O)CCNC(=O)Cn1cnc2ccccc2c1=O)c1cc(OC)ccc1OC	i	nt	nt	i	nt	nt
Cc1ccccc1NS(=O)(=O)c1cc(C(=O)Nc2cccc([N+](=O)[O-])c2)ccc1C	?	?	?	11.6µM	i	i
Cc1nc([N+](=O)[O-])c(Sc2nc3ccc([N+](=O)[O-])cc3[nH]2)n1Cc1ccccc1	i	18µM	i	i	i	?
Cc1cc(NC(=O)c2ccc3nc(-c4ccccc4)c(-c4ccccc4)nc3c2)no1	i	9.2µM	i	?	i	?
Cc1ccc(S(=O)(=O)Nc2cc3c(cc2N2CCOCC2)n(C)c(=O)n3C)c(C)c1	i	nt	nt	i	nt	nt
O=C(N/N=C/c1ccc(O)cc1O)c1ccc(NC(=O)C2CCCCC2)cc1	?	?	i	i	i	16µM
